# Tests used:
# Assay in all cases: PBM binding z-score (relative to random genomic background probes); higher = stronger binding; sequences stand for … in GC…GCGATTGACAGCGTAGAATGAAGG
# [1] = tested on: RARb homodimer (NR concentration 270 nM)
# Outline: (§1)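 Ligand-free nuclear receptor dimers were bound for 1 h to custom Agilent 4×180K protein-binding microarrays. Detection used antibodies against each partner (one per run). Binding z-scores rest on regression-normalized fluorescence, with random background probes as the reference.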
# [2] = tested on: RARg:RXRa (NR concentration 270 nM, RXRa partner concentration 90 nM)
# Outline: as §1
# [3] = tested on: RARg homodimer (NR concentration 270 nM)
# Outline: as §1
# [4] = tested on: RXRa DBDmut IVT, anti-RXR (DBD mutation: RXRa K156A/R161A, NR concentration 90 nM)
# Outline: as §1
# [5] = tested on: RXRa homodimer (NR concentration 180 nM)
# Outline: as §1
# [6] = tested on: THRa:RXRa (NR concentration 90 nM, RXRa partner concentration 90 nM)
# Outline: as §1
# [7] = tested on: THRa homodimer (NR concentration 90 nM)
# Outline: as §1
# [8] = tested on: VDR homodimer (NR concentration 270 nM)
# Outline: as §1
Sequence,PBM binding z-score [1],PBM binding z-score [2],PBM binding z-score [3],PBM binding z-score [4],PBM binding z-score [5],PBM binding z-score [6],PBM binding z-score [7],PBM binding z-score [8]
ATATGTAGGTTAAGGGTCACTCAGGTTGGTTCGC,4.35,4.99,4,1.82,6.33,3.59,2.01,3.47
ATCGAAAGTTCGTGAGGTGAGTATACAGAAAGGC,1.8,2.22,1.86,2.13,1.78,2.23,1.23,1.22
TCTTGTAGATCAAGCCGGTTAAGAAAGCCTGAGT,0.000492,-0.162,-0.393,0.918,0.161,-0.0654,-0.203,0.0355
GCAGACAGGTGAAACGCAGGCAACTCAGGGTGGC,-0.0684,0.39,0.237,-0.513,0.435,0.404,-0.656,-0.588
CCAGCCAGGTGAAAGGTAACTCAGTCTGGTACGC,0.43,0.724,0.203,-0.519,1.37,1.55,0.326,-0.192
CTCGAAAGGTCGGTTGAAGTGAGTATACGGATAA,1.72,2.38,2.65,0.742,1.98,1.42,0.13,0.557
CCTACTGGGCCATCAGATCATTGATATCAACGTT,-0.087,0.0829,0.48,0.0432,-0.148,-0.114,-0.322,0.0449
TCTTGCAGATCAAAGGTTAAGAAAGCCGAAGCCT,1.18,1.47,0.521,0.00809,3,1.26,-0.786,-0.402
TAGCCTAGGTCATTCAGGGGCCAGTCTAGAAAGC,3.1,5.97,4.33,1.66,2.98,3.27,0.478,1.43
ATCGCTAGGTAACAAGTTCAGTGAAAGAGAGGAC,1.42,1.07,0.968,0.533,0.504,1.08,0.174,2.02
GCTTGTAGATCATGGTTAAGAAAGACTAAGCTAA,-0.707,-0.198,-0.267,0.0641,-0.538,-0.389,-0.737,-0.385
TCAGACAGGTGAAGGTAACGCAGGTACGCAGTCG,0.708,0.407,0.419,0.772,1.05,1.01,0.208,-0.187
TCTGCTAGGTCAATGATGGTCAGCTAATCTGCTA,2.75,3.45,4.62,1.11,1.89,2.59,0.321,-0.294
